High-throughput results deposited in PubChem BioAssay by National Center for Advancing Translational Sciences (NCATS).
BAZ2B inh: qHTS Assay for Inhibitors of BAZ2B; Bromodomain adjacent to zinc finger domain protein 2B (Homo sapiens), Q9UIF8; AlphaScreen BAZ2B-H3K14Ac peptide displacement; Potency, µM (top dose mostly 114 µM), inactives show top-dose activity change, negative = inhibition, hits mostly inhibitors; 360,000 compounds, 4.4% hits; note: % is set by controls: 0 for no effect and ±100 for the full control effect; nearly all actives have a fitted effect of over 60% in size
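Protein-peptide AlphaScreen: BAZ2B 50 nM, b-H3K14Ac 50 nM, 1x PBS pH 7.4 + 0.01% Tween-20. Preincubation 30 min RT; cpd 30 min RT (top 110 uM); beads 20 min RT, light-protected.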
G9a block: qHTS Assay for Inhibitors of Histone Lysine Methyltransferase G9a; G9a H3K9 monomethylation, AlphaScreen, 2 h; Potency, µM (series often up to 102 µM), without a hit: top-dose activity, negative = inhibition, usual class: inhibitors; 350,000 compounds, 8.8% hits; note: % is set by controls: 0 for no effect and ±100 for the full control effect; nearly all actives have a fitted effect of over 75% in size
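Step 1: enzyme (final 20 nM) with compound, 15 min RT. Step 2: substrate peptide 500 nM and SAM 20 uM, 2 h RT. Step 3: anti-H3K9me1 antibody and AlphaScreen beads, 10 min, then plate read.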
HP1b binding inh: HTS for Inhibitors of HP1-beta Chromodomain Interactions with Methylated Histone Tails. AlphaScreen HP1-beta / biotin-H3K9me3 peptide binding. Potency, µM (titrated, usually from 114 µM), inactives show at the highest dose activity change, negative = inhibition, actives largely listed as inhibitors. 390,000 compounds, 0.56% hits. AID 540317, 2011; note: nearly all actives have a fitted effect of over 70% in size
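Compound inhibition of the preformed complex between 50 nM HP1-beta and 50 nM biotinylated H3K9me3 peptide was read by AlphaScreen. Buffer was PBS pH 7.4 with 0.01% Tween-20. Incubations ran 30 min at room temperature, with 10 ug/mL donor/acceptor beads.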
Sfp inh: qHTS Assay for Inhibitors of Bacillus subtilis Sfp phosphopantetheinyl transferase (PPTase); Biochemical Sfp PPTase activity, qHTS; Potency, µM, for the others: largest response in the series, negative = inhibition, most hits filed as inhibitors; 310,000 compounds, 3.5% hits;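 note: the enzyme is Sfp with the accession as filed and its product quenches rhodamine fluorescence; 0% = enzyme reaction without inhibitor and -100% = no enzyme wells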
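Fluorescence-quenching assay: 15 nM Sfp-PPTase preincubated 15 min at room temperature with compound, then 5 uM rhodamine-CoA and 12.5 uM BHQ-2-labelled YbbR peptide added. Fluorescence (ex 525/em 598 nm) read at start and after 30 min; difference gives rate.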
JMJD2A Tudor: qHTS Assay for Inhibitors of JMJD2A-Tudor Domain | Lysine-specific demethylase 4A (Homo sapiens), O75164 | AlphaScreen JMJD2A-Tudor / H3K4me3 peptide binding | Potency, µM (titrated, usually from 114 µM), without a hit: at the top dose activity change, negative = inhibition, hits mostly inhibitors | 390,000 compounds, 4.4% hits | AID 504339, 2011; note: % is set by controls: 0 for no effect and ±100 for the full control effect; nearly all actives have a fitted effect of over 50% in size
PLK1 PBD block: qHTS for Inhibitors of PLK1-PDB (polo-like kinase 1 - polo-box domain): Primary Screen; Plk1 PBD binding of FITC phosphopeptide, fluorescence polarization; Potency, µM, for inactives: max response, negative = inhibition, hits mostly inhibitors; 360,000 compounds, 2.8% hits; Serine/threonine-protein kinase PLK1 (Homo sapiens), P53350; note: series mostly up to about 57 µM; % is set by controls: 0 for no effect and ±100 for the full control effect; nearly all actives have a fitted effect of over 65% in size
* marks the source's active call; other numbers are inactive results; [ ] = another dose, or the depositor's remark. Most compounds without a hit are left out; they make up all but 12% or so of the library. Calls come from the whole dose curve; as a rule, active = well fitted curve in the direction sought with a large enough effect; inconclusive = small, poorly fitted or top-dose-only effect, or another doubt; inactive = no such curve, though single readings can be large; an effect the other way counts as inactive or inconclusive. Potency is the fitted concentration of half-maximal effect.

Screening O=C(O)CSc1c(O)c2ccccc2[nH]c1=O returned BAZ2B inh 14µM*, G9a block 4.5µM*, HP1b binding inh 27%, Sfp inh 10µM*, JMJD2A Tudor 11µM* and PLK1 PBD block 21µM*.
Screening O=C(Nc1ccccc1)/C(=C\c1ccccc1)NC(=O)c1ccco1 returned BAZ2B inh -2%, HP1b binding inh 12%, Sfp inh -9%, JMJD2A Tudor -5% and PLK1 PBD block -9%.
`Cc1c(Br)cc(C(=O)NCc2ccco2)c(C)c1C` gave BAZ2B inh 56µM*, G9a block inconclusive, HP1b binding inh 8%, Sfp inh inconclusive, JMJD2A Tudor -35% and PLK1 PBD block -22%.
`Cc1c(Cl)cccc1NC(=O)Cn1c(CCC(=O)O)ccc1-c1ccc(Cl)cc1` gave BAZ2B inh 56µM*, G9a block inconclusive, HP1b binding inh inconclusive, Sfp inh 21%, JMJD2A Tudor 35µM* and PLK1 PBD block inconclusive.
CC(C)(C)c1nnc(N/N=C/c2ccc(Br)cc2)n(N)c1=O was read as BAZ2B inh 2%, G9a block 13%[59 µM], HP1b binding inh 30%, Sfp inh inconclusive, JMJD2A Tudor -10% and PLK1 PBD block 4%.
O=[N+]([O-])c1ccc(C2=Nn3c(Cn4nnc5ccccc54)nnc3SC2)cc1 was read as BAZ2B inh -37%, HP1b binding inh inconclusive, Sfp inh 20µM*, JMJD2A Tudor 56µM* and PLK1 PBD block 5.3µM*.
`Cc1ccc(CN2CCc3nc(SCC(=O)Nc4cccc(C)c4C)[nH]c(=O)c3C2)cc1` gave BAZ2B inh -4%, G9a block -6%[59 µM], HP1b binding inh 28% and JMJD2A Tudor -12%.
`O=C(COc1ccc(Br)cc1)NCCNC(=O)c1ccncc1` gave BAZ2B inh -3%, G9a block 81%, HP1b binding inh 25%, Sfp inh 8%, JMJD2A Tudor -5% and PLK1 PBD block -5%.
`COc1ccc(CNC(=O)Cn2nc(C)c3c(C)n(-c4ccccc4)nc3c2=O)cc1OC` gave BAZ2B inh -34%, G9a block -24%[59 µM], HP1b binding inh inconclusive and JMJD2A Tudor -7%.
`CSc1nnc(SCC(=O)NC(=O)c2ccccc2)s1` gave BAZ2B inh 2%, G9a block 45µM*, HP1b binding inh 26%, JMJD2A Tudor -3% and PLK1 PBD block -1%.
`CCOc1ccc(N(C(=O)CC(C)C)S(=O)(=O)c2ccc3c(c2)oc(=O)n3C)cc1` gave BAZ2B inh 3%, G9a block -6%[59 µM], HP1b binding inh 27% and JMJD2A Tudor -20%.
For COc1ccc(-n2c(COc3ccc(C)cc3)nnc2SCC(N)=O)cc1 the results were BAZ2B inh 0%, G9a block 32µM*, HP1b binding inh 34%, Sfp inh 7%, JMJD2A Tudor -16% and PLK1 PBD block -2%.
Screening COc1ccccc1OCC(=O)NCCC1=CCCCC1 returned BAZ2B inh 8%, G9a block 13%[59 µM], HP1b binding inh 44%, Sfp inh 19%, JMJD2A Tudor 5% and PLK1 PBD block -1%.
Screening O=[N+]([O-])c1ccccc1N(S(=O)(=O)c1ccccc1)S(=O)(=O)c1ccccc1 returned HP1b binding inh -5%, JMJD2A Tudor inconclusive and PLK1 PBD block -5%.
Screening O=C1SC(Cc2ccccc2)C(=O)N1c1ccccc1 (stereo not given) returned BAZ2B inh 4%, G9a block -3%[59 µM], HP1b binding inh 7%, Sfp inh 20%, JMJD2A Tudor 3% and PLK1 PBD block -11%.
Screening COc1cc(C(=O)c2nccc3cc(OC)c(OC)cc23)c([N+](=O)[O-])cc1OC returned BAZ2B inh inconclusive, G9a block 45µM*, HP1b binding inh 7%, Sfp inh 11%, JMJD2A Tudor inconclusive and PLK1 PBD block -3%.
N#Cc1c(C(F)(F)F)cc(=O)n2c1[nH]c1ccccc12 was read as BAZ2B inh -1%, G9a block -1%, HP1b binding inh 10%, Sfp inh 17%, JMJD2A Tudor 13% and PLK1 PBD block 21µM*.
Screening c1ccc([C@@H]2CN3CCSC3=N2)cc1 returned G9a block 22%[21.5 µM] and Sfp inh 20%.
C=CCn1c(-c2ccco2)n[nH]c1=S was read as BAZ2B inh -5%, G9a block inconclusive, HP1b binding inh 38%, Sfp inh -15%, JMJD2A Tudor 10µM* and PLK1 PBD block -13%.
Screening O=C1CN(Cc2nc3cc(Cl)ccc3c(=O)[nH]2)CCN1 returned BAZ2B inh -17%, G9a block inconclusive, HP1b binding inh 51%, Sfp inh 3%, JMJD2A Tudor 2.5µM* and PLK1 PBD block -25%.
CCCCN1CC(=O)N2[C@H]3c4cc(OC)ccc4OC[C@@H]3[C@H](C(=O)OCC)[C@]2(C)C1=O was read as BAZ2B inh 1%, G9a block 11%[0.501 µM], HP1b binding inh 37%, JMJD2A Tudor -7% and PLK1 PBD block 4%.
`CC1CCCN(C(=O)CSc2ncccn2)C1` (stereo not given) gave BAZ2B inh 6%, G9a block inconclusive, HP1b binding inh 1%, Sfp inh 21%, JMJD2A Tudor -20% and PLK1 PBD block -15%.
For COc1cccc(NC(=O)CN(C)C(=O)Cc2ccc3c(c2)CCC3)c1 the results were BAZ2B inh 8%, G9a block inconclusive, HP1b binding inh 14%, JMJD2A Tudor -8% and PLK1 PBD block -26%.
O=[N+]([O-])c1ccccc1Nc1c2ccccc2nc2ccccc12 was read as BAZ2B inh -25%, G9a block 9%, HP1b binding inh 13%, Sfp inh 22%, JMJD2A Tudor -23% and PLK1 PBD block -1%.
For O=[N+]([O-])c1ccc(Nc2c3ccccc3nc3ccccc23)cc1 the results were BAZ2B inh inconclusive, G9a block 13µM*, HP1b binding inh -20%, Sfp inh 6%, JMJD2A Tudor inconclusive and PLK1 PBD block -10%.
N#Cc1ccccc1OCC(=O)N1CCN(c2ccccc2F)CC1 was read as BAZ2B inh 32%, G9a block 41%[59 µM], HP1b binding inh 72% and JMJD2A Tudor inconclusive.
`Cc1nc(NS(=O)(=O)c2cccs2)c2c3c(sc2n1)CCC3` gave BAZ2B inh inconclusive, G9a block 79µM*, HP1b binding inh 56%, Sfp inh -5%, JMJD2A Tudor -5%[57.1 µM] and PLK1 PBD block -18%.
